HTT aggregate: qHTS Multiplex Assay to Identify Dual Action Probes in a Cell Model of Huntington: Aggregate Formation (GFP); 220,000 tested, 1.1% active; PC12 HttQ103-GFP aggregates, Acumen cytometry, 40 h; Potency, µM (doses to about 46.1 µM), inactives show at the highest dose activity change, negative = inhibition, usual class: inhibitors; note: potency is the fitted concentration of half-maximal effect; % is set by controls: 0 for no effect and ±100 for the full control effect; nearly all actives have a fitted effect of over 60% in size
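PC12 cells with ecdysone-inducible HTT exon1 Q103-GFP, induced by 100 nM tebufenozide, given compounds in a concentration series. GFP aggregates (1–25 um, 6 SD above background) counted in lysates by laser-scanning cytometry, 488 nm excitation.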
CBFb RUNX1 block: qHTS Assay for Compounds Blocking the Interaction Between CBF-beta and RUNX1 for the Treatment of Acute Myeloid Leukemia. AlphaScreen CBFb-His/RUNX1-biotin binding, biochemical. Potency, µM (doses to about 59.8 µM), for the others: at the top dose activity, negative = inhibition, actives largely listed as inhibitors. AID 1477, 2009. Runt-related transcription factor 1 (Homo sapiens) + Core-binding factor subunit beta …. 230,000 tested, under 10 active; note: % of control where 0% means no effect
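Room-temperature protein-protein interaction test with 30 nM each of His-tagged CBF-beta and biotinylated RUNX1, 15 min with compound, then 90 min with nickel plus streptavidin beads. Signal read in AlphaScreen mode.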
HTT ATP protect: qHTS Multiplex Assay to Identify Dual Action Probes in a Cell Model of Huntington: Cytoprotection (ATP) | PC12 HTT-Q103 induced, cytoprotection, ATP luminescence, 40 h | Potency, µM (highest dose often 56.4 µM), for inactives: cytoprotection (ATP increase), actives largely listed as activators | 230,000 tested, 0.14% active | AID 1471, 2008; note: potency is the fitted concentration of half-maximal effect; % of control where 0% means no effect; nearly all actives have a fitted effect of over 45% in size
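Rat PC12, Q103 Htt exon1-GFP fusion, ecdysone promoter; tebufenozide inducer 100 nM final; compound titration; qHTS, 1500 cells/well; ATPlite luminescent read.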
NPSR antag: qHTS Assay for Antagonists of the Neuropeptide S Receptor: cAMP Signal Transduction. Potency, µM (highest dose often 38.3 µM), for the others: top-dose activity change, negative = inhibition, hits mostly inhibitors. CHO-NPSR cells, cAMP TR-FRET, antagonist mode. 220,000 tested, 1% active. Q6W5P4. AID 1461, 2008; note: potency is the fitted concentration of half-maximal effect; % is set by controls: 0 for no effect and ±100 for the full control effect; nearly all actives have a fitted effect of over 50% in size
Target sequence (Q6W5P4 whole entry, looked up): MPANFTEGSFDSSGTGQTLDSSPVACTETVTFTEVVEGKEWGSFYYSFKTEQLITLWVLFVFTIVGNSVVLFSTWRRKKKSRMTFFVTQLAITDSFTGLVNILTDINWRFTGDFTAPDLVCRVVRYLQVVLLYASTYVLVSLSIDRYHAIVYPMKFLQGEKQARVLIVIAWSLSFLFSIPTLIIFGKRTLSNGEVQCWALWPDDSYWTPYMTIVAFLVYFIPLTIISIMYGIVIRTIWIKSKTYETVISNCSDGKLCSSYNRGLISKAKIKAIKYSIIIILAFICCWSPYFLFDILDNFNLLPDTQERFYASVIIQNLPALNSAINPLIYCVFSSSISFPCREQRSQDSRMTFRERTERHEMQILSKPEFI
Lamin A splicing: qHTS Assay for Modulators of Lamin A Splicing; AID 1487, 2009; 200,000 tested, 0.01% active; Potency, µM (doses to about 46.1 µM), for inactives: top-dose ratio change, negative = inhibition, most hits filed as inhibitors; HeLa LMNA splicing GFP/RFP minigene ratio, 48 h; active = well fitted inhibition curve with a large enough effect in the signal ratio, with a control signal flat, not every such curve was filed as active; inconclusive = small, poorly fitted or top-dose-only effect, or effect the other way, or a change in a side signal; the % refers to the signal ratio; note: potency is the fitted concentration of half-maximal effect; % is set by controls: 0 for no effect and ±100 for the full control effect
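S3 HeLa stable clones carrying a lamin A-EGFP splicing minigene plus DsRed2 were seeded at 600 cells/well in Opti-MEM with 2% FBS, pin-dosed and incubated 48 h at 37°C. Acumen cytometry (488 nm) gave the GFP/RFP total-intensity ratio.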
MBNL1-CUG inh: qHTS Assay for Inhibitors of MBNL1-poly(CUG) RNA binding; AID 2675, 2010; TR-FRET MBNL1-His/biotin-(CUG)12 binding, 665/545 ratio; 280,000 tested, 0.036% active; Muscleblind-like protein 1 (Homo sapiens), Q9NR56; Potency, µM (titrated, usually from 57.5 µM), inactives show top-dose activity change, negative = inhibition, most hits filed as inhibitors; active = well fitted inhibition curve with a large enough effect in the signal ratio, with a control signal flat, not every such curve was filed as active; inconclusive = small, poorly fitted or top-dose-only effect, or effect the other way, or a change in a side signal; inactive = no such curve, though single readings can be large or run the other way; the % refers to the signal ratio; note: potency is the fitted concentration of half-maximal effect; % is set by controls: 0 for no effect and ±100 for the full control effect
Target sequence (Q9NR56 whole entry, looked up): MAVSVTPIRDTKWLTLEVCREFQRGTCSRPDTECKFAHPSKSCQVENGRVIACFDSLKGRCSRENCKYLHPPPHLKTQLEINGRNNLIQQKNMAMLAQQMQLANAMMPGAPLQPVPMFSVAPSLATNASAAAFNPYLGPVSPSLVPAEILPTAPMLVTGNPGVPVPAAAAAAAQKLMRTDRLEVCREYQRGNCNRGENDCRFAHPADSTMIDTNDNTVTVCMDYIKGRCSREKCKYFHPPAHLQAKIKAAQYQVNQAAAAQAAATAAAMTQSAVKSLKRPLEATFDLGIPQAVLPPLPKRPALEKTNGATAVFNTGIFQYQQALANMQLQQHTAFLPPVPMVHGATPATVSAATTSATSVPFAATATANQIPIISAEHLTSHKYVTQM
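Inhibition of protein-RNA binding appears as loss of TR-FRET between terbium anti-His antibody on MBNL1-His and streptavidin-XL665 on biotin-(CUG)12. Activity is normalized to buffer-only and uninhibited-complex controls.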
Starred values were filed as active, the others as inactive; ? = inconclusive; / = no result shown; [ ] = another dose, or the depositor's remark. Sampled rows, rich in hits. Any-hit rate of the full collection: about 1.1%. Unless noted, calls come from the whole dose curve; as a rule, active = well fitted curve in the direction sought with a large enough effect; inconclusive = small, poorly fitted or top-dose-only effect, or another doubt; inactive = no such curve, though single readings can be large; an effect the other way counts as inactive or inconclusive.

SMILES	HTT aggregate	CBFb RUNX1 block	HTT ATP protect	NPSR antag	Lamin A splicing	MBNL1-CUG inh
Cn1nnnc1SCCNCc1ccccc1OCc1ccc(Cl)cc1	-5.6%	?	-3.0%[10 µM]	8.5%	?	-13.3%
C=CCCC(=O)Nc1nc(C)c(-c2csc(Nc3ccccc3OC)n2)s1	17.8µM*	-16.7%	-93.1%	-28.4%[46.1 µM]	?	63.6%
COc1ccc(CNC(=O)CCCNS(=O)(=O)c2cccc3nonc23)cc1	3.16µM*	-0.8%	3.55µM*	-7.7%[46.1 µM]	1.9%	?
COc1ccc(CN2CCC(N(CCc3ccccc3)Cc3ccccc3)CC2)c(OC)c1	-10.0%	-14.6%	-31.1%	7.94µM*	/	-17.9%
COc1ccc(C(=O)N(O)c2ccccc2)cc1	/	-11.4%	-30.8%	/	/	/
O=C(Nc1cccc(C(=O)N2CCN(Cc3ccccc3)CC2)c1)c1ccccc1	11.2µM*	0.0%	-11.2%	-15.0%[46.1 µM]	-2.8%	-3.3%
O=C(O)c1c[nH]c2c(ccc3[nH]cc(C(=O)O)c(=O)c32)c1=O	/	/	-22.4%[10 µM]	/	/	/
COc1ccc(O)c(/C=N/Nc2nc(Nc3ccccc3)nc(-n3nc(C)cc3C)n2)c1	?	?	-78.1%[10 µM]	1.26µM*	?	-5.8%
CN1C(=O)C2(c3ccccc31)C1CCCC=C1C(C#N)=C(N)C2(C#N)C#N (configuration not stated)	/	-16.0%	20µM*	?	-12.2%	?
COc1ccc2nc3c(cc2c1)Cn1c-3nc2ccccc2c1=O	/	-4.5%	/	/	/	/
O=C(CSc1nnc(-c2ccncc2)n1Cc1ccco1)OC1CCCCC1	3.7%	-2.2%	-4.8%	-6.0%[46.1 µM]	4.0%	-5.1%
CC(C)CNS(=O)(=O)c1ccc(CCC(=O)N2CCN(Cc3ccc4c(c3)OCO4)CC2)cc1	11.2µM*	?	-18.2%[0.074 µM]	-9.6%[46.1 µM]	?	-12.8%
Cc1[nH]c2ccc(F)cc2c1CCN(Cc1ccncc1)C(=S)Nc1ccc(F)cc1	-22.7%	-6.3%	2.1%	7.94µM*	?	-7.4%
COc1cccc([C@@H]2Oc3ccc(Br)cc3C[C@H]2OC(=O)NS(=O)(=O)c2ccc(C)cc2)c1	/	-4.8%	?	/	/	/
CC1(C)Cc2c(c(=S)nc(-c3ccccc3)n2CCCN2CCOCC2)CO1	-14.0%	-0.2%	-12.1%[0.074 µM]	0.2%[46.1 µM]	-11.0%	-4.2%
O=C(c1ccc(S(=O)(=O)N2CCCC2)cc1)N1CCC(CN2C(=O)c3cccc4cccc(c34)C2=O)CC1	-8.6%[9.22 µM]	0.8%	-26.5%[10 µM]	10µM*	/	3.4%
CC(=O)c1c(O)cc(C)n(Nc2nc(C)cc(C)n2)c1=O	1.26µM*	-3.1%	-1.7%	-10.9%[46.1 µM]	0.6%	8.9%
COC(=O)[C@@H]1[C@@H](C#N)C2(c3ccccc3-c3ccccc32)N(c2ccc(Cl)cc2)N1C#N	?	2.4%	-28.1%[10 µM]	10µM*	?	13.8%
COc1ccc(Sc2nc3ccccc3n3c(C(F)(F)F)nnc23)cc1	28.8%	1.0%	6.8%	?	4.7%	-6.0%
COCc1cc(C)nc(OCC(=O)N/N=C/c2ccccc2O)c1C#N	11.2µM*	-4.3%	-101.9%	4.4%	?	5.4%
CN1/C(=C\C(=O)c2cccs2)Sc2ccccc21	15.8µM*	22.9%	-97.8%[10 µM]	-20.2%[46.1 µM]	-0.6%	?
COc1cccc(F)c1C(C[N+](=O)[O-])c1c(N)n(C)c(=O)n(C)c1=O (configuration not stated)	-22.1%[9.22 µM]	2.5%	-44.0%[10 µM]	6.31µM*	/	-7.8%
COc1ccc(C(C#N)C2(C)OCCO2)cc1OC (configuration not stated)	2.51µM*	6.3%	0.5%	-14.7%[46.1 µM]	11.2%	?
O=C(Nc1cccc(C(F)(F)F)c1)Nc1ccc(N2CCCC2)c(S(=O)(=O)Nc2ccccc2Cl)c1	?	-24.5%	-47.7%[10 µM]	10µM*	?	1.5%
CCCNC(=O)N1N=C(c2ccc(N)cc2)c2cc3c(cc2C1C)OCO3 (configuration not stated)	/	17.6%	/	/	/	/
SMILES	HTT aggregate	CBFb RUNX1 block	HTT ATP protect	NPSR antag	Lamin A splicing	MBNL1-CUG inh
C1CSC2(N1)C1CC3CC(C1)CC2C3 (configuration not stated)	/	4.8%	1.58µM*	-1.6%[46.1 µM]	0.3%	12.7%
CCCCN(c1ccccc1)c1ncnc2c1cnn2-c1ccc(Cl)cc1	/	/	/	/	-3.4%[46 µM]	/
O=C(O)CSCC(=O)Nc1ccc(Cl)cc1C(F)(F)F	-6.4%[9.22 µM]	5.4%	-24.8%	8.1%	4.4%[9.22 µM]	-2.2%
COC(=O)[C@@H](NC(=O)c1cc(-c2ccccc2)nc2ccccc12)c1ccccc1	/	/	-20.7%[1.9 µM]	/	/	/
c1ccc(CSc2nc3ncncc3[nH]2)cc1	5.0%[9.22 µM]	1.3%	5.9%[10 µM]	37.1%	/	-8.7%
COCCCNC(=O)Cn1c(=O)n(-c2cccc(C)c2)c(=O)c2c1c1cc(C)ccc1n2C	/	/	/	/	11.3%[46 µM]	/
O=C(O)COc1ccc2nsnc2c1Cl	-5.0%	11.6%	-5.9%	12.6µM*	5.7%	?
COc1cccc([C@@H]2Oc3ccc(OC)cc3C[C@H]2OC(=O)N[C@H]2CCCc3ccccc32)c1	/	-5.9%	11.4%	/	/	/
COc1ccc(N2C(=O)CC(Sc3nc4ccccc4s3)C2=O)cc1 (configuration not stated)	31.6µM*	2.0%	-136.9%	-6.0%	/	/
CC(=O)NC(c1ccco1)c1ccc2cccnc2c1O (configuration not stated)	3.55µM*	-11.4%	-27.0%	-5.6%[46.1 µM]	?	11.9%
CC(C)(C)c1csc(NC(=O)c2ccc(Cl)s2)n1	8.91µM*	?	-104.9%	?	?	-1.4%
CC(C)C[C@H](NC(=O)[C@H](Cc1ccccc1)NC(=O)CNC(=O)[C@H](CCC(=O)O)NC(=O)[C@H](CCCNC(=N)N)NC(=O)[C@H](C)NC(=O)[C@H](C)NC(=O)[C@@H](N)CC(=O)O)C(=O)N[C@@H](CC(=O)O)C(=O)N[C@H](C(=O)N[C@@H](CC(C)C)C(=O)N[C@H](C(=O)N[C@H](C(=O)N[C@@H](CC(C)C)C(=O)N[C@@H](Cc1cnc[nH]1)C(=O)N[C@@H](CCCNC(=N)N)C(=O)N[C@@H](C)C(=O)NCC(=O)N[C@@H](C)C(=O)N[C@@H](CCCNC(=N)N)C(=O)O)C(C)C)C(C)C)[C@@H](C)O	/	-0.6%	/	/	/	/
COc1cc(C(=O)O[C@H]2C/C(C)=C/CC/C(C)=C/[C@@H](O)C2C(C)C)ccc1O (some centres not stated)	/	22.5%	/	/	/	/
CCCCNS(=O)(=O)c1ccc(S(=O)(=O)NCc2ccncc2)cc1	7.94µM*	14.4%	/	-3.8%[46.1 µM]	?	-9.4%
Cc1ccc(Sc2ccccc2CN(C)C)c(N)c1	/	19.0%	/	/	/	/
CCCCC#CC1C=CC(OC(C)=O)C(COC(C)=O)O1 (configuration not stated)	/	17.9%[13.1 µM]	?	/	/	/
CC(=O)[C@]1(O)CC[C@@H]2[C@H]3C[C@@H](C)C4=CC(=O)CC[C@@]4(C)[C@H]3[C@@H](O)C[C@]21C	/	/	0.9%[10 µM]	/	/	/
O=C(CSc1nnc(-c2ccco2)n1Cc1ccccc1)OC1CCCCC1	31.6µM*	0.0%	12.9%	-24.7%[46.1 µM]	1.2%	10.6%
Clc1ccc(C[n+]2cc(-c3ccccc3)n3c2CCCCC3)c(Cl)c1	11.2µM*	5.6%	-48.1%[10 µM]	-28.6%	?	-2.2%
CCCCCCOC1(c2ccccc2)OC(=O)c2ccccc21 (configuration not stated)	-2.9%	?	21.7%	?	-2.5%	-1.6%
